This is part of a sample that, as a whole, favours compounds with a hit. Of some 79,000 tested, about 15% had one in any assay. A number with no mark means an inactive call. The source made the active and inactive calls. Rule as the data show it: active = growth inhibition above about 70%; inactive = the rest.
Assays:
[1] = NCI Yeast Anticancer Drug Screen. Data for the rad50 strain (AID 155);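 also: 0% = growth of vehicle-only cultures of the same strain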; conditions: S. cerevisiae rad50 strain growth inhibition; at 50.0 µM; stronger effect = higher value
Method in brief: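 Vehicle-treated cultures provide the reference for the growth inhibition reported for compound-exposed, repair-deficient yeast.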

[2] = NCI Yeast Anticancer Drug Screen. Data for the mec2-1 strain (AID 157); conditions: S. cerevisiae mec2-1 strain, at 50.0 µM, stronger effect = higher value
Method in brief: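 Vehicle-treated cultures served as reference for growth inhibition of compound-exposed mec2-1 yeast.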

[3] = NCI Yeast Anticancer Drug Screen. Data for the sgs1 mgt1 strain (AID 161);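 also: 0% = growth of cultures given vehicle only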; conditions: S. cerevisiae sgs1 mgt1 strain, at 50.0 µM, stronger effect = higher value
Method in brief: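 Inhibition of yeast growth, normalised to vehicle-treated controls, is reported for a strain bearing genetic alterations in DNA damage repair.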

[4] = NCI Yeast Anticancer Drug Screen. Data for the cln2 rad14 strain (AID 165);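 also: 0% = growth equal to vehicle treated cultures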; conditions: S. cerevisiae cln2 rad14 strain, at 50.0 µM, stronger effect = higher value
Method in brief: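 Each compound was tested on cln2 rad14 yeast. Inhibition of growth was calculated against vehicle-exposed controls.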

[5] = NCI Yeast Anticancer Drug Screen. Data for the bub3 strain (AID 167); conditions: S. cerevisiae bub3 mutant strain, at 50.0 µM, stronger effect = higher value
Method in brief: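 Mutant yeast screening strain plus compound; vehicle-treated cultures serve as the 0% inhibition reference.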

[6] = NCI Yeast Anticancer Drug Screen. Data for the mlh1 rad18 strain (AID 175); conditions: S. cerevisiae mlh1 rad18 strain growth inhibition; at 50.0 µM; stronger effect = higher value
Method in brief: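 Vehicle-treated cultures served as the reference for growth inhibition in a yeast strain carrying DNA damage repair alterations exposed to each compound.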

Compound | growth inhibition [1] | growth inhibition [2] | growth inhibition [3] | growth inhibition [4] | growth inhibition [5] | growth inhibition [6]
CCOC(=O)C(C)(C)Oc1ccc2c(=O)cc(-c3ccc(Cl)cc3)oc2c1 | -19.6% | -20.1% | -30.3% | -14.5% | -38.9% | -29.4%
O=Cc1c(O)nc[nH]c1=O | -23.9% | -27.9% | -4.15% | 6.75% | -13.4% | -7.7%
O=c1ccn2n1Cc1ccccc1C2 | -25.9% | -20.8% | -17.9% | 13.3% | -6.05% | -20.6%
N/C(=N\O)c1ccccc1 | 27.1% | 0.6% | 13.7% | 15.3% | 4.35% | 23.1%
N#CCCn1ncc(C#N)c1N | 3.4% | -7.95% | -1.5% | -38.5% | -2.5% | 8.5%
C/C(=N/NC(N)=O)c1c(C)c(Cl)cc(Cl)c1OCCCC(C)C | -8.1% | -3.05% | 0.45% | -6.1% | 22.9% | -10.6%
CCC(CC)(SC(C)C(N)=O)C(C)=O (stereo unspecified) | 0.35% | 7.4% | -16.3% | -11.3% | 5.75% | 0.6%
CC(=O)C(C)C(C)=O | -2.95% | 0.7% | 1.4% | -21.6% | 22.6% | -0.85%
CC(=O)C(N=Nc1nc2ccccc2[nH]1)C(C)=O | 27.1% | 14.1% | -1.8% | 15.2% | 47.9% | 32.5%
S=c1[nH]n(-c2ccccc2)c(=S)s1 | -28.7% | -41.1% | -4.95% | -1.15% | 15.3% | -22.6%
O=C(O)c1cccc(/C=N/O)c1O | -16.9% | -3.25% | -6.45% | -10.5% | 7.75% | 8.55%
CC(C)=CC(=O)OC1C2C(CC(C)C3C(O)CC(=O)C13C)OC(=O)C2C (stereo unspecified) | -0.3% | -44.3% | -0.2% | 17.8% | -27.9% | -16.9%
CC(Sc1ccccn1)C(=O)c1ccccc1 (stereo unspecified) | -1.55% | -6.75% | -4.05% | -52.5% | -9.05% | 1.2%
CC[N+](C)(CC)CCl | -49.2% | -17.9% | -20.8% | -45.4% | 7.6% | -1.65%
N=C(N)c1ccc(OCCOc2cccc(N)c2)cc1 | 3.35% | -15.8% | 11.2% | -39% | -5% | 13.5%
NC(N)=NC(N)=Nc1cnccn1 | 13.7% | 6.8% | 2.5% | 15.8% | -10.5% | 15.2%
COc1ccc(NC(=O)Nc2ccc(-c3ccc(NC(=O)Nc4ccc(OC)cc4)c(C)c3)cc2C)cc1 | -30.1% | -41.4% | -8.5% | -3.25% | -24.1% | -23.6%
O=C(OCC1OC(OC(=O)c2ccccc2)C(F)C1OC(=O)c1ccccc1)c1ccccc1 (stereo unspecified) | -2.65% | -18.6% | 7.15% | -20.1% | -8.25% | 7.9%
CN(C)Cc1ccc(O)c(CN(C)C)n1 | -21.1% | -19.1% | -14.8% | -3.65% | -49.8% | -19.2%
COc1ccc2nc3c(=O)[nH]c(=O)nc-3n(CC(O)C(O)C(O)CO)c2c1 (stereo unspecified) | 24.9% | 6.9% | 16.1% | 25.3% | 10.9% | 34.2%
CC1=CC(=O)C2C(C)(C)CCCC2(C)C1(O)CCc1ccoc1 (stereo unspecified) | 96.2% (active) | 88% (active) | 93.4% (active) | 92.2% (active) | 89.7% (active) | 96.8% (active)

Compound | growth inhibition [1] | growth inhibition [2] | growth inhibition [3] | growth inhibition [4] | growth inhibition [5] | growth inhibition [6]
CC/C(=N\N=C(/CC)c1cccs1)c1cccs1 | 25.5% | -6.4% | -10.7% | 3.35% | 13.1% | -3.75%
Cc1ccc(/C=C/C(=O)/C=C/c2ccc(C)cc2)cc1 | 9.05% | 9.25% | 15.6% | -2.6% | 23.6% | 18.7%
CC1SC2=NC3=C(c4ccccc4C3=O)C(c3ccc(F)cc3)N2C1=O (stereo unspecified) | 34.4% | 24.2% | 35.8% | 32% | 47.1% | 22.8%
CCC(C(O)c1ccc(Cl)cc1)C(O)(C(F)(F)F)C(F)(F)F (stereo unspecified) | 99.4% (active) | 99.5% (active) | 99.6% (active) | 99.5% (active) | 99.3% (active) | 99.4% (active)
NC(=O)c1nnn2c1nc(N)c1cc(Cl)ccc12 | -28.4% | -26.6% | -9.55% | -18.4% | -27.6% | -22.6%
COC(=N)/C(C#N)=N/C1OCC(O)C(O)C1O (stereo unspecified) | 5.65% | -21.1% | 2.15% | -31.6% | 0.35% | 0.45%
[N-]=[N+]=NC1OC(=O)C(Cl)=C1N=P(c1ccccc1)(c1ccccc1)c1ccccc1 (stereo unspecified) | 4.3% | 11.3% | 24.4% | 9.6% | 12.1% | 23%
O=S(=O)(Nc1cccc(Br)c1)N1CCCCC1 | 23.5% | 10% | 23.6% | 13.8% | 28.6% | 31.6%
CC(=O)OCCn1c(Cc2ccc(C)cc2)nn(C(C)=O)c1=O | 16.6% | 5.5% | 11.8% | 3.4% | 5.9% | -0.95%
O=c1oc(-c2cccc(C[n+]3ccccc3)c2)nc2cc(Cl)ccc12 | -14.9% | -6.8% | -11.4% | -0.45% | -7.1% | -4.75%
COC(=O)CCCC(=O)O | 4.4% | -5.2% | -2.6% | -15.4% | 2.9% | 8.25%
O=C(CN1C(=O)c2cccc3c(Br)ccc(c23)C1=O)c1ccc(Cl)cc1 | -14.2% | -12.7% | 5.85% | 5% | 6.8% | 13.6%
CCOC(=O)C(=CNC(=S)c1cccnc1)C(=O)OCC | -23.9% | -37.7% | -20.9% | -7.75% | -10% | -1.5%
CCCCNC(=O)C1C(=O)N(CCCC)C(=O)/C1=N\N (stereo unspecified) | -1.45% | 26.4% | 8.5% | 56.3% | 0.35% | 12.8%
COc1cccc2c1ccc1nonc12 | 0.05% | -4.1% | -2.25% | -50% | -19.1% | 2.2%
CC(=O)C1(O)CCC2C3CCC4CC(=O)CCC4(C)C3C(=O)CC21C (stereo unspecified) | 4.4% | -24.8% | 2.25% | 27.9% | 13.6% | -10.6%
CCOC(=O)C(Cc1ccccc1)Nc1c(Cl)c(=O)oc2ccc(C)cc12 (stereo unspecified) | 18.6% | -3.2% | 32.7% | 26.9% | -16.4% | 19.6%
CCOc1ncc(C(O)c2ccco2)c(OCC)n1 (stereo unspecified) | -0.85% | 5.85% | 5.7% | -47.8% | 3.15% | -8%
Cc1c(I)sc(I)c1I | 39.6% | 1.75% | 30.9% | 12.9% | 4.1% | 12.6%
C=C1CC(CCCCCCC2CC(=C)C(=O)O2)OC1=O (stereo unspecified) | 11.2% | 1.05% | -0.35% | 2.3% | 25.4% | -25.9%

— PubChem BioAssay (NCI)
